# From PubChem BioAssay
# DT40 TDP1 no CPT = qHTS for Inhibitors of human tyrosyl-DNA phosphodiesterase 1 (TDP1): qHTS in cells in absence of CPT. hit rate 15% among 420,000. AID 686978, 2013. DT40 Tdp1-/- hTDP1 cells, no CPT, ATP luminescence, 48 h. Potency, µM (titrated, usually from 46.2 µM), for the others: at the highest dose activity change, negative = growth inhibition, actives largely listed as inhibitors; further: potency means the concentration at half of the fitted maximal effect; nearly all actives have a fitted effect of over 55% in size
#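 Seeded 400 DT40-hTDP1 cells/well (vehicle DMSO, no 20 nM CPT); pinned compounds; ≥48 hr at 37 °C; CellTiter-Glo luminescence as viability measure.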
# HT1080-NT tox = qHTS for induction of synthetic lethality in tumor cells producing 2HG: qHTS for the HT-1080-NT fibrosarcoma cell line; Potency, µM (series often up to 46.1 µM), inactives show at the highest dose activity, negative = less viability, hits mostly cytotoxic; hit rate 1.6% among 360,000; AID 686970, 2013; HT-1080-NT fibrosarcoma viability, CellTiter-Glo ATP luminescence, 48 h;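 further: NT is the 2HG producing partner of a matched IDH1 knockdown line; potency means the concentration at half of the fitted maximal effect; 0% = DMSO-treated cells and -100% = media-only wells without cells; nearly all actives have a fitted effect of over 55% in size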
#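 HT-1080-NT fibrosarcoma cells (2HG-overproducing), 750 cells/well in RPMI with 5% FBS, dosed after 2 h and incubated 48 h at 37C. CellTiter-Glo luminescence normalized to DMSO and no-cell wells; concentration-response curves fitted and classed.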
# TDP1 cell CPT = qHTS for Inhibitors of human tyrosyl-DNA phosphodiesterase 1 (TDP1): qHTS in cells in presence of CPT. chicken DT40 Tdp1-/-;hTDP1 cells + 20 nM CPT, ATP luminescence, 48 h. hit rate 12% among 420,000. Potency, µM (series often up to 46.2 µM), inactives show at the top dose activity change, negative = growth inhibition, hits mostly inhibitors. AID 686979, 2013; further: potency means the concentration at half of the fitted maximal effect; nearly all actives have a fitted effect of over 55% in size
#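 Chicken DT40 Tdp1-/- cells stably complemented with human TDP1 were seeded at 400 cells/well in medium containing 20 nM camptothecin, exposed to pin-transferred compounds, and grown at 37 °C for at least 48 hr. Viability was read as ATP luminescence.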
# HT1080 IDH1KD tx = qHTS for induction of synthetic lethality in tumor cells producing 2HG: qHTS for the HT-1080-IDH1KD cell line; Potency, µM (titrated, usually from 46.1 µM), for the others: at the highest dose activity, negative = toxicity, actives largely listed as cytotoxic; HT-1080 IDH1 knockdown viability, ATP luminescence, 48 h; hit rate 2% among 360,000;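 further: potency means the concentration at half of the fitted maximal effect; 0% = DMSO wells and -100% = cell-free medium wells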
#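 CellTiter-Glo luminescence after 48 h compound exposure at 37 degrees C of IDH1-knockdown HT-1080 cells in 5% FBS RPMI. %Activity scaled between DMSO wells and cell-free media wells, with curves fitted and assigned curve classes.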
# IL1B secr inh = qHTS for Inhibitors of Inflammasome Signaling: IL-1-beta AlphaLISA Primary Screen; hit rate 4.7% among 360,000; THP-1 LPS/ATP IL-1B secretion, AlphaLISA, 16 h; active compounds read low; activity change, % at 57.5 µM; AID 743279, 2014; in the data active means activity change below about -50%; inconclusive means mostly about -30% to -49%
#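 THP-1 cells pretreated 1 hr with compounds (up to 57.5 uM final), then stimulated with LPS (250 ng/mL final) plus ATP (1.25 mM final); secreted IL-1B measured by AlphaLISA after 16 hr, decreased signal indicating inhibition.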
# * hit, by the source's call; ? = inconclusive; · = no result given; [ ] = remark or other dose. This is a sample that favours compounds with a hit; in the whole collection about 19% have one here. Unless noted, the call rests on the fitted dose curve; in most records, active means well fitted curve in the direction sought with a large enough effect; inconclusive means small, poorly fitted or top-dose-only effect, or another doubt; inactive means no such curve, though single readings can be large; an effect the other way counts as inactive or inconclusive. Unless noted, on the % scale 0 is the no-effect control and ±100 the full control effect.
SMILES,DT40 TDP1 no CPT,HT1080-NT tox,TDP1 cell CPT,HT1080 IDH1KD tx,IL1B secr inh
COc1ccccc1P(=O)(Cc1ccccc1[N+](=O)[O-])c1ccccc1 (configuration not stated),15µM*,-13%,?,-1%,-10
COc1ccc(Cn2cc(CN3CC(N4CCSCC4)CS3(=O)=O)nn2)cc1 (configuration not stated),-12%,14%,-18%,0%,12
CCOc1ccc2nc(N3CCC(C(=O)N4CCN(c5ncccn5)CC4)CC3)sc2c1,?,-1%,?,-4%,4
CCc1ccc(N/C(N)=N/c2nc(CSc3ncccn3)cc(=O)[nH]2)cc1,13µM*,-11%,?,-6%,54
Nc1ccc2oc(=O)c3ccccc3c2c1,-21%,1%,-25%,0%,-77*
Cc1n(CC(=O)c2ccc(F)cc2)c2ccccc2[n+]1C,-1%,-4%,4%,-7%,48
Cc1cccc(Cn2c(C)nc3c(N)c(C)c(C)cc32)c1,16µM*,-10%,-16%,-6%,-7
COc1ccc(NC(=O)c2c(Cl)n(C)c3ccccc23)cc1,8.2µM*,18µM*,8.2µM*,?,18
Cc1cccc(-n2ccnc2SCC(=O)Nc2nnc(C)s2)c1,15µM*,-6%,?,?,-11
COc1ccc(SC[C@H](Cc2ccccc2)N2CC[C@@H](O)CCC2=O)cc1,?,8%,?,6%,14
CCN1C(=O)CC(N2CCN(c3ccc(C(=O)c4ccncc4)cc3)CC2)C1=O (configuration not stated),-13%,10%,?,1%,17
CCCCCCNc1nc(-c2ccc(OC)cc2)c(CCC(=O)O)s1,-2%,9%,-18%,11%,6
Cc1c(Nc2nc3ccccc3nc2N2CCN(c3ccccc3)CC2)c(=O)n(-c2ccccc2)n1C,15µM*,0%,21µM*,1%,-19
C=CCC(=O)NC1CCCc2c1cnn2-c1cc(F)cc(F)c1 (configuration not stated),-6%,15%,-17%,4%,12
N#C/C(=C\c1cccc(Cl)c1)C(=O)c1ccccc1,?,2%,?,4%,0
O=C(Nc1cccc(S(=O)(=O)N2CCCC2)c1)c1ccc2ccccc2n1,23µM*,-15%,21µM*,-3%,?
O=C(Cn1cc(COc2ccc(Br)cc2[N+](=O)[O-])nn1)c1ccc(O)cc1,2%,-1%,?,-1%,-5
COc1ccccc1NS(=O)(=O)c1cc(N)ccc1N1CCCCC1,?,1%,-24%,-1%,-11
COc1ccc(CN2CCN(Cc3c[nH]c4ccccc34)CC2CCO)c(F)c1 (configuration not stated),8.2µM*,-24%,4.6µM*,-21%,?
Cc1cc(C)c(S(=O)(=O)Nc2c(C)[nH]c(=O)[nH]c2=O)c(C)c1,23µM*,-27%,16µM*,-21%,1
CCN(CC)Cc1c(C)[nH]c2ccc(NC(C)=O)cc2c1=O,1%,1%,1%,1%,3
CN(C)Cc1cc2ccccc2c2c1COC2,?,-1%,-7%,-6%,?
COc1ccc(/C=N\NC(=O)c2ccccc2F)cc1COc1ccc(F)cc1,?,-17%,?,-14%,35
NS(=O)(=O)c1ccc(N=Nc2nc3[nH]cnc(=S)c3[nH]2)cc1,6.3µM*,·,5µM*,·,·
C=CC[C@H](CC(=O)N(CCO)Cc1ccccc1)C(=O)N[C@@H](COC(=O)[C@@H](CC=C)Cc1ccc(F)cc1)Cc1c[nH]c2ccccc12,23µM*,?,16µM*,?,?
